# High-throughput results as filed in PubChem.
# This is a sample that favours compounds with a hit; in the whole collection about 19% have one here.
# HepG2 tox: kills HepG2 cells in TGF-b inhibitor counter-screen; AID 588856; HepG2 CAGA-GFP viability, ATP luminescence, 18 h; 410,000 tested, 0.76% active; Potency, µM (doses to about 46.1 µM), most hits filed as cytotoxic
#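 CellTiter-Glo luminescence gave cytotoxicity after 18 hours at 37 degrees C. The cells were HepG2 CAGA-GFP in 1% FBS DMEM, stimulated with 500 pg/mL TGF-beta after compound addition. %Activity was normalised to no-cell wells (complete cell-killing) and DMSO (no toxicity), and curves were fitted and classified.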
# TDP1 inh: TDP1 (human) enzyme inhibition; recombinant TDP1, AlphaScreen DNA substrate cleavage; Potency, µM (series often up to 130 µM), hits mostly inhibitors; AID 485290; Q9NUW8; 350,000 tested, 0.28% active; also: nearly all actives have a fitted effect of over 40% in size
# Target sequence (Q9NUW8 whole entry, looked up): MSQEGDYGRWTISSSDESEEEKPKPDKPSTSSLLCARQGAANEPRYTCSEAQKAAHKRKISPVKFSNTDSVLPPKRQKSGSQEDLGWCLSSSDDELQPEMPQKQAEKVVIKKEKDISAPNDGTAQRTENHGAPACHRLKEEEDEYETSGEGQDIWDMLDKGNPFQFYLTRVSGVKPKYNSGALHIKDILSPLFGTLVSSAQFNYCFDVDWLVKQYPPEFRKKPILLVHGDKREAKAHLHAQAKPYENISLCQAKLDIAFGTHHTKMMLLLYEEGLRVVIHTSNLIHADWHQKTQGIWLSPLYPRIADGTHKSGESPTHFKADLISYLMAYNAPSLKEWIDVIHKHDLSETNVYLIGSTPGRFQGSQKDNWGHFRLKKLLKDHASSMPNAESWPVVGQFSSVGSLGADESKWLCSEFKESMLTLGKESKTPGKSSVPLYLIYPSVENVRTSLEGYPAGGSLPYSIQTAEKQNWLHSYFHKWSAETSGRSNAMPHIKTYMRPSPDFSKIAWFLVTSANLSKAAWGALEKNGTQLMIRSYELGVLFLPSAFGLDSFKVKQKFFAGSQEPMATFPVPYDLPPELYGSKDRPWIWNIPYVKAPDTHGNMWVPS
#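 AlphaScreen read-out: signal falls as enzyme removes the 3' tyrosine-FITC from a 5'-biotinylated DNA oligo (15 nM, 5 min, RT). Enzyme was E. coli-made recombinant Tdp1 at 1 nM, exposed to compound for 15 min beforehand; beads 10 ug/ml, 10 min.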
# TGFb inhibitor: TGF-b pathway inhibition | 410,000 tested, 1.2% active | AID 588855 | Potency, µM (highest dose often 46.1 µM), actives largely listed as inhibitors | HepG2 CAGA-GFP TGF-b/SMAD3 reporter, GFP fluorescence, 18 h; TGF-beta stimulated, 500 pg/mL final; also: nearly all actives have a fitted effect of over 65% in size
#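 HEPG2 CAGA-GFP reporter cells (1000/well, DMEM with 1% FBS) received compounds, then recombinant TGF-beta at 500 pg/mL final for 18 hours at 37 degrees C. Per-cell GFP summed per well was normalised to unstimulated and stimulated DMSO controls before curve fitting.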
# DT40 TDP1 CPT: DT40-hTDP1 cell growth loss with CPT. chicken DT40 Tdp1-/-;hTDP1 cells + 20 nM CPT, ATP luminescence, 48 h. Potency, µM (highest dose often 46.2 µM), hits mostly inhibitors. 420,000 tested, 12% active. AID 686979; also: nearly all actives have a fitted effect of over 55% in size
#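 Cell growth measured by CellTiter-Glo luminescence after a minimum 48 h, 37 C compound exposure with 20 nM CPT in Tdp1-knockout DT40 cells stably expressing hTDP1, seeded 400/well; qHTS titration format.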
# DT40 TDP1 no CPT: qHTS for Inhibitors of human tyrosyl-DNA phosphodiesterase 1 (TDP1): qHTS in cells in absence of CPT; Potency, µM (series often up to 46.2 µM), hits mostly inhibitors; 420,000 tested, 15% active; DT40 Tdp1-/- hTDP1 cells, no CPT, ATP luminescence, 48 h; also: nearly all actives have a fitted effect of over 55% in size
#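 Chicken DT40 Tdp1-/- cells stably complemented with human TDP1 were seeded at 400 cells/well with DMSO in place of 20 nM camptothecin. After compound pinning, cells grew at least 48 hr at 37 °C; viability read by CellTiter-Glo luminescence.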
# IL-1B inflam inh: inhibitors of inflammasome signaling (IL-1 beta secretion) | THP-1 LPS/ATP IL-1B secretion, AlphaLISA, 16 h; active compounds read low | activity change, % at 57.5 µM | 360,000 tested, 4.7% active | AID 743279; in the data active = activity change below about -50%; inconclusive = mostly about -30% to -49%
#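 Secreted IL-1B measured by AlphaLISA bead assay after 16 h compound exposure of THP-1 cells; compounds (final up to 57.5 uM) added 1 h before LPS (250 ng/mL) and ATP (1.25 mM) stimulation; lower signal means less secretion.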
# Numbers stand for hits; i = inactive; ? = inconclusive; nt = no result shown; [ ] = dose if it differs, or a comment. Unless noted, calls follow the shape of the dose curve; as a rule, active = well fitted curve in the direction sought with a large enough effect; inconclusive = small, poorly fitted or top-dose-only effect, or another doubt; inactive = no such curve, though single readings can be large; an effect the other way counts as inactive or inconclusive.
SMILES,HepG2 tox,TDP1 inh,TGFb inhibitor,DT40 TDP1 CPT,DT40 TDP1 no CPT,IL-1B inflam inh
CN(C)CCNC(=O)c1cccc2nc3c(ccc4ccccc43)nc12,i,nt,?,5.8µM,4.6µM,-101
C[C@H](NC(=O)c1nc[nH]c1C(=O)NCCCCCN)C(=O)OC(C)(C)C,i,i,i,i,i,i
Cc1cccc(Cc2c(C)nc3c(C(=O)NCc4ccco4)cnn3c2C)c1,i,i,18µM,22µM,11µM,-78
Cc1ccc(-n2nc3c(c2NC(=O)CC(C)C)CS(=O)C3)cc1 (centres undefined),i,nt,i,i,i,i
O=C(NCc1ccc(F)cc1)C1CCN(C(=O)c2cnn(-c3ccccc3)c2-n2cccc2)CC1,i,i,?,?,?,nt
CCCCC[C@@H](/C=C/C1C(=O)C=C[C@H]1C/C=C\CCCC(=O)OC)OC(C)=O (some centres undefined),i,nt,?,9.2µM,6.5µM,-101
OC(CNC1CCCC1)COCCOc1ccc(Br)cc1 (centres undefined),i,i,i,?,?,-66
O=C(Nc1ccccc1)c1cc([N+](=O)[O-])ccc1N1CCCCC1,i,i,i,?,?,i
COc1ccc(CCNC(=O)CCCn2c(=O)c3ccccc3n(Cc3ccccc3)c2=O)cc1OC,i,i,i,?,16.4µM,nt
CC(C)C[C@@H](CSc1ccc(Br)cc1)N1CCN(C)CCC1=O,i,i,i,?,?,i
C=CCOc1cccc(/C=N/NC(=O)CN(c2cc(Cl)ccc2OC)S(=O)(=O)c2ccc(C)c([N+](=O)[O-])c2)c1,i,i,i,?,16µM,i
CCN(CC)c1ccc(NC(=O)c2ccc3c(c2)OCO3)cc1,i,i,i,?,?,?
COc1ccc(-c2cc3nc(C)c(CCC(=O)N4CCN(c5cccc(Cl)c5)CC4)c(C)n3n2)c(OC)c1,i,i,?,2.59µM,5.8µM,nt
COc1ccccc1N(CC(=O)NC1CCCCC1)C(=O)CNC(=O)c1cccs1,i,i,i,i,i,i
COC1=CC(=O)c2ccccc2C1=O,2.24µM,i,1.41µM,3.66µM,4.11µM,i
Cc1csc2nc(COC(=O)c3ccc(NC(=O)C(C)C)cc3)cc(=O)n12,i,i,i,18.4µM,25.9µM,nt
Cc1cccc(C)c1NC(=O)c1c(O)c2ccccc2[nH]c1=O,i,i,i,18µM,?,i
O=C(CNC1CCCCCC1)c1cccs1,i,i,i,i,i,i
CS(=O)(=O)N1CCC[C@@]2(CCN(c3ccccn3)C2)C1,nt,nt,nt,i,i,nt
CCCS(=O)(=O)N1CCC(C(=O)NCCOC)CC1,i,i,i,i,i,nt
NC1(C(=O)O)CCCCC1c1ccccc1 (centres undefined),i,nt,i,i,i,i
COc1ccc(C[C@H]2c3cc(O)c(OC)cc3CC[N+]2(C)[O-])cc1O (some centres undefined),i,i,?,?,20.6µM,i
COc1ccc(/C=C(\C#N)c2nc3ccccc3[nH]2)cc1O,i,nt,i,15µM,21µM,?
Cc1onc(-c2ccccc2Cl)c1C(=O)N1CCN(c2ccc(F)cc2)CC1,i,i,i,?,?,i
COc1ccc(/C=C(\C#N)c2nc3ccccc3c(=O)[nH]2)cc1OC,i,i[12.3 µM],i,?,18µM,nt
SMILES,HepG2 tox,TDP1 inh,TGFb inhibitor,DT40 TDP1 CPT,DT40 TDP1 no CPT,IL-1B inflam inh
FC(F)Oc1ccc(-c2c[n+]3c(n2-c2ccccc2)CCCCC3)cc1,i,i,i,2.1µM,1.5µM,?
COc1ccc(-n2ccn3c(CCC(=O)N4CCN(c5cccc(C)c5C)CC4)nnc3c2=O)cc1,i,i,i,?,i,i
Cc1cc(C)c(C(CC(=O)c2cccs2)C(C#N)C#N)c(C)c1 (centres undefined),13µM,i,18µM,?,26µM,-105
Cn1c2c(c(=O)n(C)c1=O)C(c1ccccc1[N+](=O)[O-])CC(=O)N2 (centres undefined),i,i[12.3 µM],i,i,?,nt
COc1ccc(-c2cn[nH]c2-c2ccc(O)cc2O)cc1OC,i,nt,i,i,?,i
O=C1CCN(CCc2ccccc2)CCN1[C@H](CSc1ccc(Br)cc1)Cc1ccccc1,i,i,?,16µM,15µM,i
O=C(O)CCCC(=O)Nc1ccc(OCc2nc3ccccc3s2)cc1,i,nt,i,i,?,i
Cc1cc(C)c(NC(=O)CSc2nnc(SCC(=O)Nc3c(C)cc(C)cc3C)n2N)c(C)c1,i,i,i,15µM,?,i
O=C(NCC(c1ccco1)N1CCN(c2ccccc2)CC1)C(=O)NC1CCCC1 (centres undefined),i,i,i,?,?,i
Cc1ccc(C)c(-n2c(-c3ccc(Br)cc3)csc2=NC(=O)c2ccccc2F)c1,i,i,i,12µM,4.6µM,i
O=C(NCC(c1ccco1)N1CCN(c2ccccc2F)CC1)c1cccs1 (centres undefined),i,nt,i,i,?,i
CCCCN(C(=O)c1cc(=O)[nH]c2ccccc12)c1c(N)n(CCCC)c(=O)[nH]c1=O,i,i,i,i,i,i
CC(C)C[C@H]1CN=C(Nc2ccccc2)N1CC1CCC(C)CC1 (some centres undefined),i,nt,i,?,18.4µM,i
C/C(=N\Nc1cc(C)nc(NCc2ccccc2)n1)c1ccc([N+](=O)[O-])cc1,i,i,i,13µM,9.2µM,i
C=CCC[C@H](Cc1ccc(F)cc1)C(=O)OC[C@@H](C)NC(=O)[C@@H](CC=C)CC(=O)N[C@H](CO)Cc1ccccc1,i,i,?,?,?,i
O=C(NCCc1cccs1)c1ccc(Cn2c(SCc3ccc(F)cc3)nc3cccnc32)cc1,i,i,?,?,21µM,nt
CCCCCCNc1nc(NCc2ccco2)nc(OCC)n1,i,i,?,21µM,18µM,i
COc1cc(C=C(C(C)=O)C(C)=O)ccc1O,i,i,i,i,?,-66.8
CCCCN1CNC(=S)N(CCc2ccc(OCC)c(OCC)c2)C1,i,i,i,?,?,i
CNC(=O)OCc1ncn(-c2ccccc2)c1COC(=O)NC,i,nt,i,i,i,i
COc1cccc(CNC(=O)c2cnc3c(-c4ccc(F)cc4)c(C)nn3c2C)c1,i,i,i,i,i,nt
CCOC(=O)CNS(=O)(=O)c1cc(-c2nnc(Nc3ccc4c(c3)OCO4)c3ccccc23)ccc1C,i,i,?,?,?,-102
CC(=O)c1c(C)[nH]c(C(=O)OCC(=O)Nc2ccc(Cl)c(S(=O)(=O)N(C)C)c2)c1C,i,i,?,7.3µM,9.2µM,i
CN1CCC(OC(=O)c2cc3cc(Br)ccc3oc2=O)CC1,i,nt,i,i,i,i
COc1ccc(-c2noc(CN(C(=O)c3ccc4c(c3)OCO4)C(C)C)n2)cc1OC,i,i,i,?,?,i
